Data from PubChem BioAssay (NCATS).
Results filed as inconclusive are left out. Entries that show only a call come without a potency. Unmarked numbers belong to inactive results. Activity calls are given as the source filed them. Calls follow the shape of the dose curve; as a rule, active = well fitted curve in the direction sought with a large enough effect; inconclusive = small, poorly fitted or top-dose-only effect, or another doubt; inactive = no such curve, though single readings can be large; an effect the other way counts as inactive or inconclusive.

Assays:
CRL-7250 = normal cell line; experiment: Cytotoxic Profiling of Annotated Libraries Using Quantitative High-Throughput Screening (AID 1296008); details: Five cell lines viability, CellTiter-Glo ATP luminescence, 48-72 h; max response: hits give low values; also: nearly all actives have a fitted effect of over 60% in size; also: potency is read from the fitted curve at half-maximal effect
Method in brief: (§1)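 Cytotoxicity was measured as CellTiter-Glo ATP luminescence, read after 10 min at room temperature. Compound treatment of the cells lasted 48 or 72 hr at 37 degrees Celsius in a qHTS format.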

HaCat [1] = experiment: as above; details: Five cell lines viability, CellTiter-Glo ATP luminescence, 48-72 h; max response: hits give low values
Method in brief: as §1

KB-3-1 = experiment: as above; details: Five cell lines viability, CellTiter-Glo ATP luminescence, 48-72 h; max response: hits give low values
Method in brief: as §1

NIH3T3 = experiment: as above; details: Five cell lines viability, CellTiter-Glo ATP luminescence, 48-72 h; max response: hits give low values
Method in brief: as §1

C33A = experiment: Primary qHTS to identify gynecologic anti-cancer compounds using libraries of approved drugs and bioactive compounds (AID 1345084); details: Gynecologic cancer cell panel viability, ATPlite luminescence, 48 h; series mostly up to 57.5 µM; also: nearly all actives have a fitted effect of over 55% in size; also: potency is read from the fitted curve at half-maximal effect
Method in brief: (§2)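 Five-point cytotoxicity, 48 h drug exposure at 37 C, 5% CO2, on cells seeded 16 h beforehand. ATP content read by ATPlite luminescence.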

CASKI = experiment: as above; details: Gynecologic cancer cell panel viability, ATPlite luminescence, 48 h; series mostly up to 57.5 µM
Method in brief: as §2

Es-2 = experiment: as above; details: Gynecologic cancer cell panel viability, ATPlite luminescence, 48 h; series mostly up to 57.5 µM
Method in brief: as §2

HeLa = experiment: as above; details: Gynecologic cancer cell panel viability, ATPlite luminescence, 48 h; series mostly up to 57.5 µM
Method in brief: as §2

Hek293T = experiment: as above; details: Gynecologic cancer cell panel viability, ATPlite luminescence, 48 h, control line for the selectivity index; series mostly up to 57.5 µM
Method in brief: as §2

JEG-3 = experiment: as above; details: Gynecologic cancer cell panel viability, ATPlite luminescence, 48 h; series mostly up to 57.5 µM
Method in brief: as §2

OV90 = experiment: as above; details: Gynecologic cancer cell panel viability, ATPlite luminescence, 48 h; series mostly up to 57.5 µM
Method in brief: as §2

CAOV3 = experiment: as above; details: Gynecologic cancer cell panel viability, ATPlite luminescence, 48 h; series mostly up to 57.5 µM
Method in brief: as §2

HACAT [2] = experiment: qHTS assay to identify novel small-molecules to repurpose for Merkel cell carcinoma treatment (AID 1296009); details: MCC and control cell lines, CellTiter-Glo viability, 72 h; at 44.8 µM (top of the series) unless noted; also: nearly all actives have a fitted effect of over 60% in size
Method in brief: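 72 hr, 37 degree celsius; NPC 8-pt / MIPE 11-pt dose response; compound pinned in DMSO; CellTiter-Glo, 10 min RT, luminescence; normalized to no-cell and DMSO controls.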

| Compound | max response (CRL-7250) [%] | max response (HaCat [1]) [%] | max response (KB-3-1) [%] | max response (NIH3T3) [%] | Potency (C33A) | Potency (CASKI) | Potency (Es-2) | Potency (HeLa) | Potency (Hek293T) | Potency (JEG-3) | Potency (OV90) | Potency (CRL-7250) | Potency (KB-3-1) | Potency (NIH3T3) | Potency (CAOV3) | outcome (HaCat [1]) | outcome (HACAT [2]) | Potency (HaCat [1]) | outcome (KB-3-1) |
| --- | --- | --- | --- | --- | --- | --- | --- | --- | --- | --- | --- | --- | --- | --- | --- | --- | --- | --- | --- |
| CC(=O)OC1C(=O)C2C3OCC4=C3[C@@](C)(CC[C@@H]4O)CC[C@]2(C)[C@H]1C(C)C (some centres undefined) | 0.411 | -13.7 | 4.67 | 1.97 | inactive | inactive | inactive | inactive | inactive | inactive | inactive |  |  |  |  |  |  |  |  |
| Cn1cc(-c2ccc(S(=O)(=O)n3ccc(/C=C/C(=O)Nc4ccccc4N)c3)cc2)cn1 |  | -149 |  |  |  |  | 8.91 µM (active) | 10 µM (active) |  | 10 µM (active) | 15.8 µM (active) | 9.2 µM (active) | 1.46 µM (active) | 4.61 µM (active) | 17.8 µM (active) |  |  |  |  |
| CCOc1ccc(Cc2nc(-c3c(C)nc4ccccn34)cs2)cc1 |  | -17.5 |  |  | 0.355 µM (active) |  | 0.0891 µM (active) |  |  |  |  | 0.0517 µM (active) | 0.0259 µM (active) | 0.0461 µM (active) |  |  |  |  |  |
| O=C(OC1CN2CCC1CC2)N1CCc2ccccc2C1c1ccccc1 (centres undefined) | 0.185 |  | -9.02 |  | inactive | inactive | inactive | inactive | inactive | inactive |  |  |  |  | inactive | inactive | inactive |  |  |
| Cc1[nH]c(/C=C2\C(=O)Nc3cc(-c4ccccc4)ccc32)c(C)c1CCC(=O)O | -17.7 |  | -8.26 |  | inactive |  |  |  |  | inactive | inactive |  |  |  | inactive | inactive | inactive |  |  |
| Cc1cc(CS(=O)(=O)c2ccccc2)cc(OCc2ccc(CN3CCCC3CO)cc2)c1 (centres undefined) | 4.21 |  | -16.6 |  | inactive | inactive | inactive | inactive | inactive | inactive |  |  |  |  | inactive | inactive | inactive |  |  |
| O=C(NCC1(c2nc(-c3ccccc3)cs2)CCOCC1)c1cccc(-c2noc(C(F)(F)F)n2)c1 | -0.2 |  | -10.2 |  | inactive | inactive | inactive | inactive | inactive | inactive | inactive |  |  |  | inactive | inactive | inactive |  |  |
| O=C(Nc1ccc(N2C(=O)[C@@H]3[C@H](C2=O)[C@@H]2C=C[C@H]3C2)c(Cl)c1)c1ccccn1 | -25.2 | -18.9 | -24.5 | -23.8 |  |  |  | inactive |  |  |  |  |  |  |  |  |  |  |  |
| CCOc1nc(NC(=O)Cc2cc(OC)ccc2OC)cc(N)c1C#N | -9.74 |  | 7.15 |  | inactive | inactive | inactive | inactive | inactive | inactive | inactive |  |  |  |  | inactive | inactive |  |  |
| C=CC(=O)N1CCCC(n2nc(-c3ccc(Oc4ccccc4)cc3)c3c(N)ncnc32)C1 (centres undefined) | 3.87 |  | -21.4 |  | inactive |  | inactive | inactive | inactive | inactive | inactive |  |  |  | inactive |  |  | 1.3 µM (active) |  |
| Cc1cccc(C#Cc2cc(F)cc(C#N)c2)n1 | -2.01 | -1.48 | 2.45 |  | inactive | inactive | inactive | inactive | inactive | inactive | inactive |  |  |  | inactive |  |  |  |  |
| CN(C)[C@@H]1CCc2[nH]c3ccc(NC(=O)c4ccc(F)cc4)cc3c2C1 | -12.5 | -11.8 | 1.75 |  | inactive | inactive | inactive | inactive | inactive | inactive | inactive |  |  |  | inactive |  |  |  |  |
| Cc1cnn(-c2ccccc2)c1NC(=O)COCc1ccccc1 | -16.8 | 3.62 | 3.83 |  | inactive | inactive | inactive | inactive | inactive | inactive | inactive |  |  |  | inactive |  |  |  |  |
| COc1cc(-c2cn(C3CCc4c(F)cccc4N(CC(F)(F)F)C3=O)nn2)ccc1-n1cnc(C)c1 (centres undefined) | -13.5 | -32.4 | -16.9 |  | inactive | inactive | inactive | inactive | inactive | inactive | inactive |  |  |  | inactive |  |  |  |  |
| COc1ccc(C(=O)O[C@H]2C=COC=C3C=C4C(=O)N(C)C(=S)C(=O)N4[C@@H]32)cc1Oc1cc(C=O)ccc1O | -5.08 |  |  |  | inactive | inactive | inactive | inactive | inactive | inactive | inactive |  |  |  |  | inactive | inactive [at 17.4 µM] |  | inactive |
| COc1ccccc1C(=O)Nc1cccc(NC(=O)c2cccc(C)c2)c1 | -5.11 | 3.09 | 4.14 |  |  | inactive | inactive | inactive | inactive | inactive | inactive |  |  |  | inactive |  |  |  |  |
